Assay results reported in PubChem BioAssay AID687001 (Broad Institute, 2013).
Entries with a potency or affinity are not part of this list. The source made the active and inactive calls.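 The calls were made as follows: active = signal-lowering compounds whose fitted half-maximal concentration is at or below twice the top tested dose in every run; inconclusive = runs disagree, flat 30 to 70% inhibition, or poor curve fit; inactive = the rest.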

These molecules were tested against Protein S100-A4 (Homo sapiens) (UniProt P26447) (assay: S100A4-myosin IIA binding inhibitor potency, dose response, biochemical, fluorescence polarization, cherry-picked hits (AID 687001)). Conditions: FP, S100A4/TAMRA-myosin IIA peptide binding; series mostly up to 11 µM.
Chain of Protein S100-A4 (Homo sapiens) (P26447 whole entry, looked up): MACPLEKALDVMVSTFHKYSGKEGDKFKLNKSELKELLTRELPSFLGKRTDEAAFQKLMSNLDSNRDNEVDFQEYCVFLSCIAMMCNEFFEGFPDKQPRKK

outcome, inactive:
O=C(COC(=O)Cc1ccc(Cl)c(Cl)c1)Nc1ccc2[nH]c(=O)[nH]c2c1, COc1ccc(NC(=O)c2ccccc2OCc2c(C)noc2C)cc1OC, Oc1cccc(-c2sc3ccccc3c2-c2ccc(OCCN3CCCCC3)cc2)c1, C#CCOCCOCCOCCNc1nc(N2CCN(C(=O)[C@H]([C@@H](C)CC)n3cc(CCCCN)nn3)CC2)nc(N2CCN(C(=O)[C@H](C)n3cc(CCC(=O)O)nn3)CC2)n1, CC(C)NC(=O)COc1coc(CN2CCN(c3ccccc3)CC2)cc1=O, CCS(=O)(=O)c1nc(S(=O)(=O)c2ccc(C)cc2)c(NCCCN2CCCC2=O)s1, COc1ccc(C(=O)CC(=O)C(=O)Nc2c(C)cccc2C)cc1, CCOC(=O)C1(C)CCN1C(=O)c1csnn1 (centres undefined), Cc1ccc(S(=O)(=O)Nc2ccc3c(c2)C(=O)N([C@H](C)CO)C[C@@H](C)[C@H](CN(C)S(C)(=O)=O)OCCCC[C@@H](C)O3)cc1, O=C(C[C@@H]1CC[C@@H](NC(=O)NC2CCCC2)[C@H](CO)O1)NCc1ccc(F)cc1, CC1Sc2ccc(S(=O)(=O)N3CCC(C(=O)NCCc4ccccc4)CC3)cc2NC1=O (centres undefined), COc1ccc(/C=C2/CCCc3ccccc3C2=O)cc1, C[C@@H]1CCCCO[C@@H](CN(C)C(=O)CCC(F)(F)F)[C@@H](C)CN([C@@H](C)CO)C(=O)c2cc(NC(=O)c3ccccc3)ccc2O1, COc1cccc(S(=O)(=O)N2CC[C@@H]3[C@@H](CO)Nc4ccc(C#Cc5ccccc5)cc4[C@@H]32)c1, CCCC(=O)Nc1ccc(C=C(C(C)=O)C(C)=O)cc1, OCCC1CN(Cc2ccc3c(c2)CCO3)CCN1Cc1ccc(F)cc1 (centres undefined), CCOC(=O)N1CCN(C(=O)COc2ccc3oc4c(c3c2)CCCC4)CC1, C[C@@H]1CN([C@@H](C)CO)C(=O)c2cc(C#CCc3ccccc3)cnc2O[C@@H]1CN(C)CC1CC1, CNC[C@@H]1Oc2ccc(NC(=O)Nc3cccc4ccccc34)cc2C(=O)N([C@H](C)CO)C[C@@H]1C, CCCNC(=O)N1[C@@H]2c3ccc(-c4ccccc4OC)c(=O)n3C[C@@H]2[C@@H](CO)[C@@H]1C(=O)NC1CCC1, COc1cc(/C=C2\SC(=S)N(NC(=O)c3cccc(O)c3)C2=O)ccc1O, C[C@@H]1CN([C@H](C)CO)C(=O)c2cc(NS(=O)(=O)c3ccc(Cl)cc3)ccc2O[C@@H](C)CCCCO[C@H]1CN(C)Cc1ccc(Cl)c(Cl)c1, COc1ccc(-c2cc(C(=O)NC3CC3)c3ccccc3n2)cc1, O=C(COC(=O)Cc1ccc(F)cc1)Nc1ccc2[nH]c(=O)[nH]c2c1, C[C@@H]1CCCCO[C@H](CN(C)S(=O)(=O)c2ccc(Cl)cc2)[C@@H](C)CN([C@@H](C)CO)C(=O)c2cc(NS(=O)(=O)c3ccc(F)cc3)ccc2O1, CN(CC(=O)Nc1cccc(F)c1)C(=O)c1cccc(S(=O)(=O)N2CCN(Cc3ccccc3)CC2)c1, O=C(C[C@H]1CC[C@H](NS(=O)(=O)c2cccc(F)c2)[C@@H](CO)O1)NCc1ccc2c(c1)OCO2, O=S(=O)(NC(=NCc1ccccc1)c1ccccc1)c1ccccc1, C[C@@H]1CCCCO[C@@H](CN(C)C(=O)Cc2ccccc2)[C@H](C)CN([C@@H](C)CO)C(=O)c2cc(NC(=O)Cc3ccccc3)ccc2O1, Cn1c(=O)[nH]c(=O)c2c1nc(SCC(=O)O)n2CCOc1ccccc1, O=C(CSc1ccsc1[N+](=O)[O-])NCc1ccccc1, CN1c2ccc(-c3ccccc3)cc2[C@@H]2[C@@H](CCN2C(=O)c2cccc(F)c2)[C@@H]1CO, COc1ccc(NC(=O)CN(C)C(=O)C2CC(=O)N(c3ccc4c(c3)OCCO4)C2)cc1 (centres undefined), O=C(O)[C@@H]1[C@@H](CO)[C@@H]2Cn3c(ccc(/C=C/c4ccccc4)c3=O)[C@@H]2N1C(=O)C1CCCC1, C[C@@H]1CCCCO[C@H](CN(C)C(=O)NC2CCCCC2)[C@@H](C)CN([C@@H](C)CO)C(=O)c2cc(NC(=O)Nc3ccc(C(F)(F)F)cc3)ccc2O1, COCC(=O)N1C[C@H]2[C@@H](c3ccccc31)[C@@H](CO)N2C(=O)Nc1ccccc1F, CCCN1C[C@H](C)[C@H](OC)CN(C)C(=O)c2cc(NC(=O)NC3CCCCC3)ccc2OC[C@@H]1C, O=C(C[C@H]1CC[C@H]2NC[C@H](O)COC[C@@H]2O1)NCCN1CCCCC1, COc1ccc(OCC(=O)N2CCN(S(=O)(=O)c3ccc(Cl)s3)CC2)cc1
